“And” between values parts separate entries of the source, which are not always exact repeats. Equal entries are not always repeated. Records with an inconclusive call do not appear. Where a call stands in place of a potency, no number is given. The source made the active and inactive calls. The call rests on the fitted dose curve; in most records, active means well fitted cell-killing curve with a large enough effect in the repeat runs; inconclusive means weak or mixed curves; inactive means flat fitted curve, though single readings scatter.
Potency means the concentration at half of the fitted maximal effect.

A short description of this experiment: qHTS RealTime-Glo MT Cell Viability Assay in HepG2 cells - 32 hour (AID 1224877). Further: nearly all actives have a fitted effect of over 55% in size. The conditions noted are these: RealTime-Glo luminescence; series mostly up to 76.8 µM. From the text: U.S. Tox21 Program National Center for Advancing Translational Sciences [NCATS] NIH Chemical Genomics Center [NCGC] U.S. Environmental Protection Agency [EPA] National Institutes of Environmental Health Sciences [NIEHS] National Toxicology Program [NTP] U.S. Food and Drug Administration [FDA] Tox21 Assay Overview: Measure of cell viability is critical in the cell-base assay. Analysis of cell viability is necessary for the characterization of cell responses to cytotoxic drugs and environmental stress. A RealTime-Glo MT Cell Viability Assay to monitor cell viability in real time of continues cell culture during 40 hours of compound treatment was used to screen Tox21 10K library compounds in HepG2 cells. The RealTime-Glo MT Cell Viability Assay is a nonlytic, homogeneous, bioluminescent method to measure cell viability in real time using a simple, plate-based method. The assay involves adding NanoLuc luciferase and a cell-permeant prosubstrate to cells in culture. Viable cells reduce the proprietary prosubstrate to generate a substrate for NanoLuc luciferase. This substrate diffuses from cells into the surrounding culture medium, where it is rapidly used by the NanoLuc Enzyme to produce a luminescent signal. The signal correlates with the number of viable cells, making the assay well suited for cytotoxicity studies.
Tox21 Assay Protocol Summary: The mixture of HepG2 cell suspension and reagents were dispensed at 600cells/6 ul/well in 1536-well tissue culture treated black solid bottom plates using a Multidrop dispenser. After the assay plates were incubated at a 37 C/5% CO2 incubator for 5 hours, 23 nL of compounds dissolved in DMSO, positive and negative controls was transferred to the assay plate by a pintool work station. The plates were incubated at 37 C for 40 hours. The luminescence intensity were measured at 0h, 8h, 16h, 24h, 32h and 40h time points using ViewLux plate reader during compound treatment.
`CC(C)CCON=O`: the Potency entry is “inactive”.
For the compound `CC(O)CN1CCN(CC(=O)[O-])CCN(CC(=O)[O-])CCN(CC(=O)[O-])CC1.[Gd+3]` (stereo not given), the Potency entry was “inactive”.
Turning to `CCCC1CCCCN1` (stereo not given), the Potency result was “inactive”.
Under `CC(C)(C)OOC(C)(C)CCC(C)(C)OOC(C)(C)C` stands “inactive”; under `C=CCSSCC=C`, “inactive”; under `CCc1cnc(C2=NC(C)(C(C)C)C(=O)N2)c(C(=O)O)c1` (stereo not given), “inactive”.
Under `Cc1nnc(-c2ccccc2)c(=O)n1N` stands “inactive”; under `CCOC(=O)C1OC1(C)c1ccccc1` (stereo not given), “inactive”; under `OCC1CO1` (stereo not given), “inactive”.
On to `O=C(O)C(Cl)(Cl)Br`, for which the Potency result was “inactive”.
The same measure for `CCOc1cccc(C2(N3CCN(c4ccccc4)CC3)CCC(C)CC2)c1` (stereo not given): “inactive”; for `O=[N+]([O-])c1cc(Cl)c(Cl)cc1Cl`: “inactive”; for `CCCCC#N`: “inactive”.
With `CC(C)c1ccc(NC(=O)N(C)C)cc1`, the Potency result is “inactive”.
On to `Cc1nc(N(C)C)nc(OC(=O)N(C)C)c1C`, for which the Potency result is “inactive”.
As to `C=CCN1C[C@H](C)N([C@H](c2ccc(C(=O)N(CC)CC)cc2)c2cccc(OC)c2)C[C@H]1C`, the Potency result is “inactive”.
With `CCCCC(CC)CO[N+](=O)[O-]` (stereo not given), the Potency result was “inactive”.
For the compound `O=P(OCC(Br)CBr)(OCC(Br)CBr)OCC(Br)CBr` (stereo not given), the Potency result was “inactive”.
Turning to `O=C(O)COc1cc(Cl)c(Cl)cc1Cl`, the Potency entry is “inactive”.
Turning to `O=CC=O`, the Potency entry is “inactive”.
Turning to `FC(F)OC(F)(F)C(F)Cl` (stereo not given), the Potency result is “inactive”.
In the case of `CCCCCCCCn1sccc1=O`, the Potency is 43.7 µM (active) and 16.2 µM (active).
As to `O=C(N[C@H]1CN2CCC1CC2)c1ccc2c(c1)OCCO2`, the Potency entry was “inactive”.
Under `CCOC(=O)c1cncn1C(C)c1ccccc1` (stereo not given) stands “inactive”; under `C=CC(C)(CCC=C(C)C)OC(=O)c1ccccc1N` (stereo not given), “inactive”; under `NC(=S)c1c(Cl)cccc1Cl`, “inactive”.
Turning to `Nc1ccc2c(c1)Cc1ccccc1-2`, the Potency result was “inactive”.
The same measure for `CN(C)C(=O)Nc1cccc(OC(=O)NC(C)(C)C)c1`: “inactive”; for `CCCSP(=S)(OCC)Oc1ccc(SC)cc1` (stereo not given): “inactive”; for `CCCBr`: “inactive”.
Under `O=C(O)c1ccc(=O)[nH]c1` stands “inactive”.
The same measure for `ClCc1ccccc1Cl`: “inactive”; for `Cc1cccc(C)c1NC1=NCCCS1`: “inactive”.
Regarding `CN(C1CCCCC1)C1CCCCC1`, the Potency entry was “inactive”.
Take `CC(C)(C#N)C(C)(C)C#N`: the Potency result is “inactive”.
As to `Cc1ccc2c(C)cccc2c1`, the Potency entry is “inactive”.
In the case of `CN1CC[C@]23c4c5ccc(O)c4O[C@H]2[C@@H](O)C=C[C@H]3[C@H]1C5`, the Potency entry is “inactive”.
Consider `CCCCCl`, for which the Potency result was “inactive”.
`CCCCCCCCCCCCN(C)C`: the Potency result was “inactive”.
`C[C@]12C=CC3=C4CCC(=O)C=C4CC[C@H]3[C@@H]1CC[C@@H]2O`: the Potency entry is “inactive”.

Values taken from PubChem BioAssay (Tox21).
